In ChEMBL document CHEMBL3433997, “St. Jude Leishmania screening dataset” (2016):
“And” between values parts separate entries of the source, which are not always exact repeats. Equal entries are not always repeated.

How the values were obtained:
Assay type in all cases: functional
[1] = molecular target: Solute carrier family 2, facilitated glucose transporter member 1 (Homo sapiens) (UniProt P11166); experiment: ST_JUDE_LEISH: Cytotoxicity at 2uM final concentration against transgenic Leishmania Mexicana promastigotes LmGLUT1 that are glucose transport deficient and complemented with the human glucose transporter GLUT1. Activity is measured by DNA content using SYBR green in vitro
Solute carrier family 2, facilitated glucose transporter member 1 (Homo sapiens), sequence (P11166 whole entry): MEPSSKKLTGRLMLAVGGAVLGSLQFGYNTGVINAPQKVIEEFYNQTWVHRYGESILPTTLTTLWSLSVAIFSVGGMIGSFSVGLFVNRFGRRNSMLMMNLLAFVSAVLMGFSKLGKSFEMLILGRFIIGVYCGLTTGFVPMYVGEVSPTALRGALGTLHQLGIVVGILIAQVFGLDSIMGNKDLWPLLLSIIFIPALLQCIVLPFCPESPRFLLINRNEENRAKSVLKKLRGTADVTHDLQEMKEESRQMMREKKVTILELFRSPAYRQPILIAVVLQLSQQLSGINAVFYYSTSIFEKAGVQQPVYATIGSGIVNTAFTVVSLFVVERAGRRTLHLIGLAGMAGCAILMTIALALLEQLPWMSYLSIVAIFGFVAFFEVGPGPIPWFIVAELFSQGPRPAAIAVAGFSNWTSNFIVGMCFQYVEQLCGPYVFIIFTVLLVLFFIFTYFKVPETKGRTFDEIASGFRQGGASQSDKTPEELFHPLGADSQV

[2] = molecular target: Hexose transporter 1 (Plasmodium falciparum) (UniProt O97467); experiment: ST_JUDE_LEISH: Cytotoxicity at 2uM final concentration against transgenic Leishmania Mexicana promastigotes LmPfHT that are glucose transport deficient and complemented with the Plasmodium falciparum hexose transporter. Activity is measured by DNA content using SYBR green in vitro
[3] = molecular target: Glucose transporter (Leishmania mexicana) (UniProt O61059); experiment: ST_JUDE_LEISH: Cytotoxicity at 2uM final concentration against transgenic Leishmania Mexicana promastigotes LmGT2 that are glucose transport deficient and complemented with the L. Mexicana glucose transporter 2. Activity is measured by DNA content using SYBR green in vitro

SMILES	inhibition [1]	inhibition [2]	inhibition [3]
O=C(C=C1c2ccccc2-c2ccccc21)NC1CCC(CN2CCC(c3c[nH]c4ccccc34)CC2)CC1 (stereo not drawn)	0.2% and -2.16%	0.36% and -1.31%	-0.17% and -1.28%
Cc1ccc(-n2nc(C)c3c2NC(=O)CSC3c2ccsc2)cc1 (stereo not drawn)	9.48%	13.5%	11%
CCCCCCc1cc(O)c2c3c(c(=O)oc2c1)CCN(C)C3	7.26%	4.97%	6.76%
O=C(CCCCCc1ccccc1)NC1CCC(CN2CCC(c3c[nH]c4ccccc34)CC2)CC1 (stereo not drawn)	0.89%	-3.78%	-1.29%
CN1CC=C(c2c[nH]c3ccc(Oc4ccccc4)cc23)CC1	0.93%	6.03%	3.03%
Oc1ccc(Cl)cc1CN1CCC(CCOC(c2ccccc2)c2ccc(Cl)cc2)CC1 (stereo not drawn)	46.7%	25.3%	5.18%
C/C=C1\CN2CC[C@H]1C[C@@H]2[C@@H](O)c1ccnc2ccc(O)cc12	2.02%	1.55%	2.5%
CN(c1cc(NC(=O)c2ccc(F)cc2)ccn1)C1CCN(Cc2ccc(C#N)cc2)CC1	2.42%	2.29%	4.46%
C=C[C@H]1CN2CC[C@H]1C[C@@H]2[C@@H](O)c1ccnc2ccccc12	-1.24%	1.12%	0.13%
O=C(/C=C/c1ccc([N+](=O)[O-])cc1)NC1CCC(CN2CCC(c3c[nH]c4ccccc34)CC2)CC1 (stereo not drawn)	2.8% and -1.4%	1.89% and -2.18%	0.45%
O=[N+]([O-])c1ccc(Oc2c(Cl)cc(S(=O)(=O)NC3CCC(CN4CCC(c5c[nH]c6ccccc56)CC4)CC3)cc2Cl)c(Cl)c1 (stereo not drawn)	2.41%	0.39%	-1.14%
COC(=O)CN(C(=O)/C=C/c1ccc(Cl)c(Cl)c1)C1CCC(CN2CCC(c3c[nH]c4ccccc34)CC2)CC1 (stereo not drawn)	1.07%	4.03%	2.24%
CCCCCCC(C)(C)c1cc(O)c2c3c(c(=O)oc2c1)CCN(Cc1ccccc1)C3	3.18%	4.84%	8.58%
O=C(C=Cc1ccccc1Br)NC1CCC(CN2CCC(c3c[nH]c4ccccc34)CC2)CC1 (stereo not drawn)	9.4% and 3.03%	3.62% and 2.4%	0.32% and 2.12%
CC(=O)Nc1ccc(OCCN(CC(F)(F)F)c2ccc(C#N)cc2C(F)(F)F)cc1	2.13%	2.71%	0.98%
O=C(NC1CCC(CN2CCC(c3c[nH]c4ccccc34)CC2)CC1)c1cn(Cc2ccccc2)c2ccccc12 (stereo not drawn)	0.71%	1.32%	-1.09%

SMILES	inhibition [1]	inhibition [2]	inhibition [3]
O=C(/C=C/c1ccc(Cl)c(Cl)c1)NCC1CCCC(CN2CCC(c3c[nH]c4ccccc34)CC2)C1 (stereo not drawn)	2.54%	3.43%	0.26%
Cn1nc(C(F)(F)F)cc1-c1ccc(C(=O)NC2CCC(CN3CCC(c4c[nH]c5ccccc45)CC3)CC2)s1 (stereo not drawn)	6.48%	4.44%	2.24%
CC[C@H]1CN2CC[C@@H]1C[C@H]2[C@H](O)c1cc(N2CCCC(C)(C)C2)nc2ccc(OC)cc12	0.42%	-0.61%	0.37%
CS(=O)(=O)Nc1ccc2[nH]cc(C3CCN(CC4CCN(C(=O)/C=C/c5ccc(Cl)c(Cl)c5)CC4)CC3)c2c1	4.43%	3.49%	4.09%
O=C(NC1CCC(CN2CCC(c3c[nH]c4ccccc34)CC2)CC1)c1csc(-c2cccc(Cl)c2Cl)n1 (stereo not drawn)	5.32%	4.16%	2.71%
CC(C)CNCc1ccc(-c2cccc(CN(C(=O)Nc3ccccc3)C3CCN(Cc4ccccc4)CC3)c2)cc1	0.61%	-0.02%	-1.04%
CN(c1ccnc(Nc2ccc(CS(C)(=O)=O)cc2)n1)C1CCN(Cc2ccccc2)CC1	2.04%	2.62%	1.21%
OC(CNCc1ccccc1OC(F)F)c1cccc(C(F)(F)F)c1 (stereo not drawn)	1.52%	1.17%	1.62%
Cc1[nH]c2ccccc2c1C1CCN(CC2CCC(NC(=O)/C=C/c3ccc(Cl)c(Cl)c3)CC2)CC1 (stereo not drawn)	6.8%	6.35%	7.15%
Oc1ccc(CN2CCN(CCOC(c3ccccc3)c3ccc(Cl)cc3)CC2)cc1Cl (stereo not drawn)	5.8%	1.85%	-3.12%
COc1ccc(CC(C)NCC(O)c2cccc(Cl)c2)cc1C (stereo not drawn)	7.48%	5.85%	7.3%
CCC(C)(C)NC(C)C(O)c1ccc(C(F)(F)F)cc1 (stereo not drawn)	-0.19%	0.51%	-0.15%
O=C(/C=C/c1ccc(F)c(C(F)(F)F)c1)N1CCC(CN2CCC(c3c[nH]c4ccccc34)CC2)CC1	0.7%	0.53%	0.74%
CC[C@H]1CN2CC[C@H]1C[C@H]2[C@H](O)c1ccnc2ccc(O)cc12	0.99%	2.1%	1.04%
CCCc1c(C(=O)NC2CCC(CN3CCC(c4c[nH]c5ccccc45)CC3)CC2)cnn1-c1ccccc1 (stereo not drawn)	3.14%	1.15%	1.83%
